Sampled rows, rich in hits. Any-hit rate of the full collection: about 9.2%.
ELG1 genotox – inducers of genotoxicity in HEK293T ELG1-luciferase cells; HEK293T ELG1-luciferase reporter, luminescence, 16 h; Potency, µM (doses to about 46 µM), for the others: at the highest dose activity change, positive = activation, hits mostly activators; 1.3% of 330,000 active; AID 504466; also: % of control where 0% means no effect; nearly all actives have a fitted effect of over 60% in size
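Reporter readout depends on ELG1 protein level, which increases with genetic stress. After 16 hr compound exposure at 37 °C, luciferase activity was quantified using ONE-Glo.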
NPC1 promoter act – activates the NPC1 promoter; Huh7 NPC1 promoter luciferase reporter, 24 h; Potency, µM (top dose mostly 9.22 µM), for the others: at the top dose activation, hits mostly activators; 2.4% of 320,000 active; AID 485313; also: % of control where 0% means no effect; nearly all actives have a fitted effect of over 60% in size
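Luminescence read-out of NPC1 promoter-driven luciferase in stably transfected Huh7 cells; compounds delivered in DMSO and left 24 h at 37C, 5% CO2, qHTS titration format.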
Rab9 prom act – activates the Rab9 promoter; 2.8% of 320,000 active; Huh7 Rab9 promoter-luciferase reporter, luminescence, 24 h; Potency, µM (top dose mostly 9.22 µM), without a hit: at the highest dose activation, negative = inhibition, most hits filed as activators; also: % of control where 0% means no effect; nearly all actives have a fitted effect of over 60% in size
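Luminescence read-out: Huh7 cells stably expressing Rab9-luciferase, treated 24 h with compound at 37 °C, then lysed with luciferase reagent for 10 min at ambient before reading.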
SMN2 splice up – SMN2 splice variant enhancement | HEK293 SMN2-luciferase splicing reporter, luminescence, 30-36 h | Potency, µM (doses to about 46.1 µM), inactives show at the top dose activity change, positive = activation, most hits filed as activators | 2.8% of 210,000 active | AID 1458; also: % of control where 0% means no effect; nearly all actives have a fitted effect of over 55% in size
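qHTS luciferase splicing reporter: luminescence rises when SMN2 exon 7 is included in transfected HEK293 cells. Compound exposure lasted 30-36 h at 37C, with 4.5 mM final sodium butyrate as control, followed by a ONE-Glo read.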
FLuc counter – counter-screen for miR-21 project: firefly luciferase inhibitors or activators; 6.9% of 360,000 active; Potency, µM (highest dose often 57.5 µM), without a hit: at the top dose activity change, negative = inhibition, actives largely listed as inhibitors; purified FLuc, Km substrates, luminescence inhibition;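 also: plate controls were vehicle for no effect and reference inhibitor for full effect; nearly all actives have a fitted effect of over 55% in size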
Target sequence (P08659 whole entry, looked up): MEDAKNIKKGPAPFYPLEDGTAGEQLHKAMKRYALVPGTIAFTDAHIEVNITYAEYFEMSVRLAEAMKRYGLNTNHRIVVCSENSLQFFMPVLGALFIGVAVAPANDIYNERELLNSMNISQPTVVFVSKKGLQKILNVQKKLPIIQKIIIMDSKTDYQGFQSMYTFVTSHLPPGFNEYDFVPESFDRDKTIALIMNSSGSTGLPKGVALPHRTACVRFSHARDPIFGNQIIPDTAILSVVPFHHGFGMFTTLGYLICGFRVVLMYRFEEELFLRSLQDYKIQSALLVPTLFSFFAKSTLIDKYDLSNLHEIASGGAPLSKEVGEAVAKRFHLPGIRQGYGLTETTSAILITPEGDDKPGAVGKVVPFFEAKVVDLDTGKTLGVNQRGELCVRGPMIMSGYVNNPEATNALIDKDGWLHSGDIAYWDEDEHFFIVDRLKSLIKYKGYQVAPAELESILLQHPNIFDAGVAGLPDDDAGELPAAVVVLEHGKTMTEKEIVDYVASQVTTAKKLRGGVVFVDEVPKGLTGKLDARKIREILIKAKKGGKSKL
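Purified P. pyralis luciferase, 10 nM final, with Km-level 10 uM D-luciferin and 10 uM ATP in 50 mM Tris acetate pH 7.5, 10 mM Mg acetate, 0.01% Tween-20, 0.05% BSA; 6-point qHTS titration about 60 µM downward; luminescence read.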
ELG1 DNA repair – ELG1-dependent DNA repair inhibition | HEK293T ELG1-luciferase reporter, luminescence, 16 h; DNA damage induced by 5-fluorouridine | Potency, µM (doses to about 46.1 µM), for inactives: at the top dose activity change, negative = inhibition, actives largely listed as inhibitors | 2.3% of 330,000 active | AID 504467; also: % is scaled to controls: 0 for no effect and ±100 for the full control effect; nearly all actives have a fitted effect of over 55% in size
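DMSO vehicle served as the neutral condition. Each well held 2,000 cells given 5-fluorouridine plus compound; after 16 hr at 37 °C/5% CO2, ONE-Glo was added and luciferase measured 30 min later.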
Starred values were filed as active, the others as inactive; ? = inconclusive; / = no result given; [ ] = another dose, or the depositor's remark. Calls follow the shape of the dose curve; as a rule, active = well fitted curve in the direction sought with a large enough effect; inconclusive = small, poorly fitted or top-dose-only effect, or another doubt; inactive = no such curve, though single readings can be large; an effect the other way counts as inactive or inconclusive. Potency is read from the fitted curve at half-maximal effect.

SMILES | ELG1 genotox | NPC1 promoter act | Rab9 prom act | SMN2 splice up | FLuc counter | ELG1 DNA repair
Cc1ccc(-c2cc(C(=O)Nc3ccc(S(=O)(=O)N4CC(C)OC(C)C4)cc3)[nH]n2)c(O)c1 (stereo not given) | -6% | -10% | -8% | / | 4% | -1%
Cn1c2ccccc2c(=O)c2ccc(F)cc21 | 16% | -1% | 4% | / | -6% | 24%
Cc1ccc(Cl)cc1NC(=O)c1cnn2c1NC(c1ccco1)CC2C(F)(F)F (stereo not given) | -12% | 1% | -5% | 13% | 0% | 18µM*
N#C/C(=C(/O)c1ccc(Br)s1)c1nc2ccccc2[nH]1 | 2% | -15% | -8% | / | ? | ?
CCOc1cc(N2CCOCC2)c(OCC)cc1NCC(=O)N1CCN(Cc2ccccc2)CC1 | -1% | -1% | -4% | / | -2% | 8.2µM*
O=C(Nc1ccccc1)c1csc(-c2ccccc2)n1 | 8% | 12% | 16% | 2% | 21µM* | ?
CCCc1ccc2oc(C(=O)N(Cc3ccncc3)CC3CCCO3)c(C)c2c1 (stereo not given) | 0% | 1% | 6% | / | -18% | ?
CCOC(=O)c1cc(-c2ccccc2)sc1NC(=O)C(C)Sc1nnnn1C (stereo not given) | -15% | -1% | 9% | -22% | 2% | 18µM*
O=C(Nc1ccsc1C(=O)NC1CCCCC1)c1ccc(F)cc1 | 10% | -4% | -3% | -16% | -10% | -3%
O=[N+]([O-])c1ccc(/C=N/n2c(C3CCCCC3)n[nH]c2=S)cc1 | 2% | 1% | -1% | 26% | 2% | 29%
Cn1c(CC(=O)NNC(=O)c2ccc(F)cc2Cl)nc2ccccc21 | -1% | -1% | -1% | / | 2% | 12%
Cc1ccc(/C=N/NC(=O)CNC(=O)c2cccs2)o1 | 1% | 0% | 3% | 1% | -3% | -19%
O=C(Nc1ccccc1)OCc1cc(-c2ccccc2Cl)on1 | 20% | 25% | 3% | ? | 13µM* | ?
COc1cc(C)ccc1OCCSc1nc(-c2cccc(C)c2)nc2cc(=O)[nH]n12 | / | / | / | / | -14% | /
COc1cc(CN2CCCC(N3CCN(c4ccc(F)cc4)CC3)C2)ccc1F (stereo not given) | -5% | 12% | 2% | / | -4% | 0%
Cc1ccc(C(=O)COC(=O)C2C3C=CC(C3)C2C(=O)OCC(=O)c2ccc(C)c(C)c2)cc1C (stereo not given) | -9% | 1% | 4% | -16% | -8% | 13µM*
CSCC[C@H](NC(=O)Cc1c(C)c2cc3c4c(oc3cc2oc1=O)CCCC4)C(=O)O | 2% | 0% | 1% | / | 11µM* | ?
Cc1ccc2scc(N3CCN(c4ccc(F)cc4)CC3)c(=O)c2c1 | / | / | / | / | -12% | /
CCOc1ccc(N2C(=O)CC(C(C)c3ccccc3)C2=O)cc1 (stereo not given) | 0% | 2% | 4% | / | -18% | -16%
Cc1nc2c(-c3ccc(F)cc3)cnn2c(N)c1-c1ccc(F)cc1 | 1.2µM* | 0.45µM* | 0.56µM* | / | 0.85µM* | ?
O=C(O)COc1ccccc1/C=N/NC(=O)c1cc2ccccc2cc1O | -1% | -5% | 3% | / | 7.6µM* | ?
O=C1/C(=C/c2ccccc2Cl)SC(=S)N1CCC(=O)N1CCCCC1CCO (stereo not given) | -8% | -8% | -5% | / | ? | -1%
Cc1ccc(O)c(C2=NNC(c3ccc(Cl)cc3)C2)c1 (stereo not given) | 5% | 0% | 27% | / | 27µM* | 18%
N/C(=N\c1nc2ccccc2o1)NC(=O)c1ccccc1F | ? | 1.6µM* | 2.5µM* | ? | 8.5µM* | ?
Cc1csc(NC(=O)CCC(=O)c2cccs2)n1 | -18% | 6% | 7% | -13% | -13% | ?
SMILES | ELG1 genotox | NPC1 promoter act | Rab9 prom act | SMN2 splice up | FLuc counter | ELG1 DNA repair
CC(=O)c1ccc(N2CCN(C(=O)C3CCCN(c4ncnc5c4nc4n5CCCCC4)C3)CC2)cc1 (stereo not given) | -11% | -3% | -3% | / | -3% | 2.3µM*
COc1ccc(-c2nc3sc(CCNC(=O)c4cccc(C(F)(F)F)c4)c(C)n3n2)cc1 | / | / | / | / | 6.7µM* | /
C[C@@H](N)C(=O)NC[C@H]1CC[C@H](C(=O)N[C@@H](Cc2ccccc2)C(=O)O)CC1 | 3% | 2% | 0% | / | 1% | 8%
O=C(NC(=O)c1ccccc1)Nc1ccc(Cl)cn1 | 1.5µM* | 0.63µM* | 1µM* | / | 2.1µM* | ?
CCC(=O)NCCc1nc2cc(NC(=O)c3ccccc3OC)ccc2n1C | ? | 23% | 29% | / | 21µM* | ?
Cc1ccc(NC(=O)COc2ccc3oc4c(c3c2)CCCC4)nc1 | 3% | 0% | -1% | 0% | 10%[2.3 µM] | 12%
CC(C)COC(=O)c1ccc(NC(=O)C2C3CCC(C3)C2C(=O)O)cc1 (stereo not given) | ? | 4µM* | 1.1µM* | 21% | 17µM* | ?
Nc1ccc(C(=O)Nc2cccc3ncccc23)cc1 | -1% | -7% | 1% | / | -10% | 12%
CCOC(=O)c1cc2c(=O)c3cc(C)ccc3oc2nc1C | ? | 2.8µM* | 3.2µM* | / | 1.9µM* | ?
COc1ccc(CNC(=O)Cc2c(C)c3c(O)cc(C)cc3oc2=O)cc1 | / | / | / | 21% | 2% | /
CC1=NN(c2ccccc2)C(=O)C1C(=O)c1cc([N+](=O)[O-])cc([N+](=O)[O-])c1 (stereo not given) | -3% | 6% | 2% | 19% | ? | 2%
COC(=O)CCC(=O)c1oc2ccc(Br)cc2c1N | ? | 21% | 19% | 11% | 7.6µM* | ?
COc1ccc2c(c1)c(C(=O)N/N=C/c1cn(C)c3ccccc13)c(C)n2C | -3% | 3% | 1% | / | ? | -3%
CCN(Cc1ccccc1)C(=O)Cn1c(=O)n(-c2ccc(Cl)cc2)c(=O)c2c(C)c(C)sc21 | / | / | / | -3% | -3% | /
Cc1oc(-c2ccc(Cl)cc2)nc1CN1CCCC(C(=O)NCc2cccnc2)C1 (stereo not given) | -9% | -24% | -17% | -83% | -3% | 6.5µM*
O=C(CNc1ccccc1)NN=C1CCCC1 | 1% | 0% | -3% | 16% | -1% | 9%
Cn1ccc(C(=O)Nc2ccc(Br)cc2Br)n1 | 4.6µM* | 3.5µM* | 3.2µM* | 5µM* | 3µM* | ?
O=C(Nc1cccc(Cl)c1)O/N=C\c1ccncc1 | 0% | -1% | 1% | / | ? | 6%

Screens: PubChem, National Center for Advancing Translational Sciences (NCATS)
